This is part of a sample that, as a whole, favours compounds with a hit. Of some 79,000 tested, about 15% had one in any assay. Active and inactive are the calls of the source. No stated cut-off is given here; in the data, active means growth inhibition above about 70%; inactive means the rest.
Key:
[1] = NCI Yeast Anticancer Drug Screen. Data for the rad50 strain (AID 155);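 further: 0% = growth of vehicle-only cultures of the same strain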; details: S. cerevisiae rad50 strain growth inhibition; at 50.0 µM; stronger effect = higher value
How it was run: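 Relative growth inhibition (compound vs vehicle) was measured in yeast with a defined repair-gene alteration.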

[2] = NCI Yeast Anticancer Drug Screen. Data for the mec2-1 strain (AID 157); details: S. cerevisiae mec2-1 strain, at 50.0 µM, stronger effect = higher value
How it was run: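 Mutant yeast (mec2-1) grown with compound; growth inhibition relative to vehicle control reported.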

[3] = NCI Yeast Anticancer Drug Screen. Data for the sgs1 mgt1 strain (AID 161);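 further: 0% = growth of cultures given vehicle only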; details: S. cerevisiae sgs1 mgt1 strain, at 50.0 µM, stronger effect = higher value
How it was run: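 Growth of a repair-deficient yeast mutant was monitored after compound treatment and expressed as inhibition relative to vehicle-treated cultures.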

[4] = NCI Yeast Anticancer Drug Screen. Data for the cln2 rad14 strain (AID 165);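 further: 0% = growth equal to vehicle treated cultures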; details: S. cerevisiae cln2 rad14 strain, at 50.0 µM, stronger effect = higher value
How it was run: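 Readout is yeast growth inhibition versus vehicle-treated controls, using a strain with cln2 and rad14 alterations exposed to compound.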

[5] = NCI Yeast Anticancer Drug Screen. Data for the bub3 strain (AID 167); details: S. cerevisiae bub3 mutant strain, at 50.0 µM, stronger effect = higher value
How it was run: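 Screening used yeast with an engineered genetic alteration affecting cell cycle control. Compound-exposed cultures were compared with vehicle cultures, and reduced growth was taken as inhibition.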

[6] = NCI Yeast Anticancer Drug Screen. Data for the mlh1 rad18 strain (AID 175); details: S. cerevisiae mlh1 rad18 strain growth inhibition; at 50.0 µM; stronger effect = higher value
How it was run: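 Genetically defined yeast (DNA repair-deficient) exposed to compounds; growth inhibition determined relative to vehicle.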

Measured: growth inhibition

O=C(Cc1ccccc1)NC(CSCc1ccccc1)C(=O)O (configuration not stated)
inactive: [1] 9.85% | [2] 19.2% | [3] -15% | [4] -39.1% | [5] 10.8% | [6] 40.2%

O=c1oc2nc(-c3ccccc3)[nH]c(=O)c2c(O)c1Cc1ccccc1
inactive: [1] 6.35% | [2] 2.75% | [3] 1.55% | [4] 8.7% | [5] 27.6% | [6] 26.9%

Cc1c2cnccc2c(C)c2c1c1ccccc1n2CCCCCC#N
active: [1] 98.8% | [2] 99.1% | [3] 99.2% | [4] 98.1% | [5] 98.5% | [6] 98.8%

Ic1ccc(N=Cc2cccs2)cc1
inactive: [1] 5.1% | [2] -1.85% | [3] 21.6% | [4] 6.8% | [5] 10.8% | [6] 21.8%

O=C(c1ccccc1)c1ccc2cccc3c2c1CC3
inactive: [1] 40.2% | [2] 14.6% | [3] 32.1% | [4] 20.8% | [5] 51.6% | [6] 34.4%

CCOC(=O)c1[nH]n(-c2ccccc2)c(=O)c1/C=N/C(=S)Nc1c(CC)cccc1CC
inactive: [1] -18.1% | [2] -29.2% | [3] -18.2% | [4] -13.2% | [5] -8.25% | [6] -15.1%

N#CC1(c2ccccc2)C(c2ccccc2)CC(O)(c2ccccc2)C(C(=O)c2ccccc2)C1c1ccccc1 (configuration not stated)
inactive: [1] 19.9% | [2] 4.75% | [3] 3.5% | [4] 14.3% | [5] -1.1% | [6] -3.5%

C/C(=N\N)c1cnc(N)nc1C
inactive: [1] -2.75% | [2] 5.4% | [3] 7.65% | [4] -6.3% | [5] -11.7% | [6] -12.8%

O=C1c2ccccc2C(=O)N1CCNc1ccccc1[N+](=O)[O-]
inactive: [1] -9.25% | [2] -12.2% | [3] 7% | [4] -22.9% | [5] 6.5% | [6] -19.2%

CC(=O)C(CN1CCOCC1)C(C)(C)O (configuration not stated)
inactive: [1] 2.9% | [2] 31.8% | [3] 15.6% | [4] -6.35% | [5] 2.8% | [6] 12.4%

CC1=C(CCC#N)C(=O)C(CCC#N)C(C)(C)C1 (configuration not stated)
inactive: [1] 0.15% | [2] -8.65% | [3] -16.6% | [4] -29.6% | [5] -2.75% | [6] -7.9%

O=C(O)c1cc(S(=O)(=O)O)ccc1O
inactive: [1] 9.7% | [2] 18% | [3] -9.9% | [4] -29.9% | [5] -16.7% | [6] -13.2%

O=C(NN1C(=O)CSC1c1ccccc1F)c1ccncc1 (configuration not stated)
inactive: [1] 11.2% | [2] 6.25% | [3] 21.6% | [4] 7.7% | [5] 11.9% | [6] 19.5%

Nc1nc(CCC(=O)O)cs1
inactive: [1] -6.85% | [2] -14.4% | [3] 4.9% | [4] -24.1% | [5] -1.45% | [6] -18.7%

CCCCCOC(=O)CC(CC(=O)OCCCCC)C(=O)OCCCCC
inactive: [1] 14.3% | [2] 5.15% | [3] 14% | [4] -3.8% | [5] -28.6% | [6] 1.75%

Cc1cc(C)c(S(=O)(=O)ONC(=O)OC(C)(C)C)c(C)c1
inactive: [1] 11.8% | [2] -3.9% | [3] -4% | [4] 4.9% | [5] 11.2% | [6] -8.1%

C#CCC[N+](C)(C)C
inactive: [1] -0.75% | [2] -12.5% | [3] -5.2% | [4] 11.2% | [5] -7.45% | [6] 4.55%

CC(=O)Oc1cc(I)cc(C(=O)O)c1
inactive: [1] -10% | [2] 9.85% | [3] -1.05% | [4] -9.15% | [5] 3.3% | [6] -10.4%

CC(=O)NC(CCCCNC(=O)NCCCl)C(=O)NCc1ccccc1 (configuration not stated)
inactive: [1] 3.3% | [2] -22.8% | [3] -2.85% | [4] 20.8% | [5] -12% | [6] -8.9%

Cc1ccc(S(=O)(=O)NNC(=O)Nc2cccc(C(F)(F)F)c2)cc1
inactive: [1] 24.4% | [2] -18% | [3] 18.1% | [4] -2.15% | [5] -0.3% | [6] 54.7%

CC(C)(C)CC(C)(C)c1ccc(OCCOc2ccc([N+](=O)[O-])cc2N)cc1
inactive: [1] 56.5% | [2] 11.1% | [3] 41.6% | [4] 4% | [5] 4.9% | [6] 26.1%

COc1ccc(C)cc1N=NC1C(=O)N(C(=O)CC(=O)Nc2ccccc2OC)N=C1c1ccccc1 (configuration not stated)
inactive: [1] 12.8% | [2] -1.5% | [3] -7.4% | [4] 6.55% | [5] 2.35% | [6] 15.3%

Cc1cccc(C)c1NC(=O)CCC/C(CC(=O)c1ccc(F)cc1)=N\NC(=O)C(=O)NN
inactive: [1] 20.2% | [2] 2.7% | [3] 2.4% | [4] -32.1% | [5] -4.9% | [6] 19.8%

CNc1nnnn1C1OC(CO)C(O)C1O (configuration not stated)
inactive: [1] -2.15% | [2] -8.9% | [3] -9.6% | [4] 9.35% | [5] -10.7% | [6] -21.4%

COCNC(=O)NCC(F)(F)C(F)(F)C(F)(F)C(F)(F)C(F)(F)C(F)(F)C(F)(F)F
inactive: [1] -9.9% | [2] 7.6% | [3] -1.2% | [4] 15.9% | [5] -5.7% | [6] 28.5%

Clc1ccccc1C(N1CCCCC1)C(Cl)(Cl)Cl (configuration not stated)
inactive: [1] 26.6% | [2] 14.6% | [3] 12.8% | [4] 18% | [5] 3.85% | [6] 21.3%

FC1(F)SC2c3ccccc3CC2C1(F)F (configuration not stated)
inactive: [1] 20.4% | [2] 6.15% | [3] 7.75% | [4] -47.2% | [5] 8.35% | [6] 9.95%

Cn1c(=S)sc2ccc(S(=O)(=O)C(F)F)cc21
inactive: [1] 23.7% | [2] 20.9% | [3] 4.7% | [4] 12.8% | [5] 22.6% | [6] 25.1%

Fc1ccc(NC(=S)Nc2ccccn2)cc1
inactive: [1] 4.05% | [2] -6.4% | [3] -4.25% | [4] -59.5% | [5] 6.05% | [6] 19.9%

CC1CC(C#N)=C(NC#N)NC1=O (configuration not stated)
inactive: [1] -0.5% | [2] 12.4% | [3] 19.2% | [4] 5.55% | [5] -0.75% | [6] 9.4%

CCOC(=O)c1c[nH]c(C(=O)OCC)c1C
inactive: [1] 14.4% | [2] 6.6% | [3] 4.2% | [4] -59.9% | [5] -4.5% | [6] 14.2%

Cc1[nH]c2ccccc2c1CC1CC(=O)OC1=O (configuration not stated)
inactive: [1] -8.35% | [2] -18.6% | [3] 12.5% | [4] 6.3% | [5] -9.15% | [6] -7.15%

CCCCC(=O)CCC(=O)O
inactive: [1] 9.7% | [2] 11.6% | [3] 4.95% | [4] 13.8% | [5] 9.7% | [6] 12.7%

CC(C)CCOc1ccc(CCO)cc1
inactive: [1] 0.45% | [2] -8.9% | [3] -4.5% | [4] -7.75% | [5] -36.4% | [6] -24.8%

Cc1cc(=O)c2c3c(ccc2[nH]1)Oc1ccccc1O3
inactive: [1] 7.9% | [2] 5.95% | [3] 5.2% | [4] 8.45% | [5] 7.1% | [6] 13.1%

CSC1=NNC(c2ccccc2)=C(c2ccccc2)S1
inactive: [1] -1.55% | [2] 4.2% | [3] 52% | [4] -31.8% | [5] 59.7% | [6] 0.45%

COc1ccccc1NC(=O)CC(=O)n1nc(C)c(N=Nc2ccccc2C(=O)O)c1C
inactive: [1] -12.6% | [2] -25.3% | [3] -17.6% | [4] -14.9% | [5] -15.8% | [6] -9.5%

Reference: PubChem BioAssay (NCI)
